# Test results published in PubChem BioAssay (EPA / NIEHS).
# “And” between values parts separate entries of the source, which are not always exact repeats. Equal entries are not always repeated. The source holds several records for some structures; these can differ, active in one and inactive in another. The source made the active and inactive calls. Rule for the calls: active = hit-call score of the fitted dose curve at least 0.9, where 1 is the maximum; inactive = score below 0.9.
# Legend:
# [1] = read-out: Plasminogen activator inhibitor-1 (PAI1), SERPINE1 (gene 5054); test: BSK_CASM3C_PAI1: BioMAP Diversity Plus: CASM3C Assay for Plasminogen activator inhibitor-1 (PAI1) Biomarker Activity (AID 2284284); conditions: primary human coronary artery smooth muscle cells;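 note: PAI-1 protein level measured by ELISA 24 h after dosing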
# [2] = read-out: Monocyte Chemoattractant Protein-1 (MCP1), CCL2 (gene 6347); test: BSK_hDFCGF_MCP1: BioMAP Diversity Plus: hDFCGF Assay for Monocyte Chemoattractant Protein-1 (MCP1) Biomarker Activity (AID 2284285); conditions: primary human foreskin fibroblasts
# How it was run: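 MCP-1 ELISA readout was taken 24 hours after dosing primary human dermal fibroblasts in the hDFCGF system, with DMSO as baseline. Parallel sulforhodamine B staining of total protein tracked overt cytotoxicity.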
# [3] = read-out: Vascular cell adhesion molecule 1 (VCAM1), VCAM1 (gene 7412); test: BSK_IMphg_VCAM1: BioMAP Diversity Plus: IMphg Assay for Vascular cell adhesion molecule 1 (VCAM1) Biomarker Activity (AID 2284286); conditions: primary human endothelial cells with macrophages
# How it was run: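 ELISA read-out of VCAM-1 on venular endothelial cell/macrophage co-cultures at 24 h post-treatment, with DMSO as baseline and positive-direction fitting. Parallel sulforhodamine B total-protein staining (560 nm) served as the overt cytotoxicity measure.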
# [4] = read-out: Intercellular Adhesion Molecule 1 (ICAM1), ICAM1 (gene 3383); test: BSK_hDFCGF_ICAM1: BioMAP Diversity Plus: hDFCGF Assay for Intercellular Adhesion Molecule 1 (ICAM1) Biomarker Activity (AID 2284287); conditions: primary human foreskin fibroblasts
# How it was run: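 ICAM-1 ELISA readout 24 h after dosing, DMSO as baseline, in human dermal foreskin fibroblast cultures. Cytotoxicity checked in parallel wells by SRB staining (0.1% SRB, 10% TCA fixation, 560 nm).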
# [5] = read-out: TIMP metallopeptidase inhibitor 2 (TIMP2), TIMP2 (gene 7077); test: BSK_hDFCGF_TIMP2: BioMAP Diversity Plus: hDFCGF Assay for TIMP metallopeptidase inhibitor 2 (TIMP2) Biomarker Activity (AID 2284289); conditions: primary human foreskin fibroblasts
# How it was run: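 Primary human foreskin fibroblasts in the hDFCGF system, dosed for 24 h; TIMP-2 level measured by ELISA, fitted in the positive direction against DMSO; cytotoxicity checked in parallel by sulforhodamine B total protein staining.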
# [6] = read-out: Interleukin-1 alpha (IL1a), IL1A (gene 3552); test: BSK_IMphg_IL1a: BioMAP Diversity Plus: IMphg Assay for Interleukin-1 alpha (IL1a) Biomarker Activity (AID 2284290); conditions: primary human endothelial cells with macrophages
# How it was run: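 IL-1α is quantified by ELISA at 24 h in the endothelial/macrophage IMphg co-culture, with gain of signal fitted relative to DMSO. Parallel SRB total-protein staining flags overt toxicity.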
# [7] = read-out: E-selectin (Homo sapiens) (UniProt P16581); test: BSK_IMphg_ESelectin: BioMAP Diversity Plus: IMphg Assay for Eselectin Biomarker Activity (AID 2284291); conditions: primary human endothelial cells with macrophages
# How it was run: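 Analysed against DMSO baseline in the positive fitting direction, this endpoint is an ELISA read of E-selectin. It comes from human venular endothelial cells co-cultured with macrophages, sampled 24 h post-dose.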
# [8] = BSK_IMphg_SRB: Viability Assessment in the BioMAP Diversity Plus: IMphg Assay (AID 2284292); conditions: primary human endothelial cells with macrophages;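 note: measured one day after compound addition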
# How it was run: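 SRB viability endpoint: cultures of human endothelial cells plus macrophages fixed with 10% TCA, stained with 0.1% SRB, read at 560 nm 24 h post-dosing. Only gain-of-signal fitted, relative to DMSO.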
# [9] = read-out: Macrophage colony-stimulating factor (MCSF), CSF1 (gene 1435); test: BSK_IMphg_MCSF: BioMAP Diversity Plus: IMphg Assay for Macrophage colony-stimulating factor (MCSF) Biomarker Activity (AID 2284293); conditions: primary human endothelial cells with macrophages
# How it was run: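 M-CSF was measured by ELISA in human venular endothelial cell/macrophage co-cultures dosed for 24 hours. Sulforhodamine B staining of parallel cultures assessed cytotoxicity; data fitted against DMSO baseline.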
# [10] = read-out: Interleukin-10 (IL10), IL10 (gene 3586); test: BSK_IMphg_IL10: BioMAP Diversity Plus: IMphg Assay for Interleukin-10 (IL10) Biomarker Activity (AID 2284294); conditions: primary human endothelial cells with macrophages
# How it was run: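 IL-10 read by ELISA after 24 h chemical exposure of primary human venular endothelial cell/macrophage cocultures, with DMSO as baseline. Parallel SRB staining (560 nm) gauged overt cytotoxicity.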
# [11] = BSK_IMphg_SRB.Mphg: Macrophage Viability Assessment in the BioMAP Diversity Plus: IMphg Assay (AID 2284295); conditions: primary human endothelial cells with macrophages
# How it was run: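 Cytotoxicity read-out: parallel cultures fixed with 10% TCA, stained with 0.1% sulforhodamine B, read at 560 nm. System combines venular endothelium and macrophages; sampled 24 h post-dosing, fitted positively relative to DMSO control.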
# [12] = read-out: Thrombomodulin, THBD (gene 7056); test: BSK_LPS_Thrombomodulin: BioMAP Diversity Plus: LPS Assay for Thrombomodulin Biomarker Activity (AID 2284296); conditions: primary human HUVEC with PBMC
# How it was run: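 Thrombomodulin on the surface of LPS-activated endothelial/PBMC co-cultures was quantified by ELISA at 24 hours post-dosing, with DMSO as baseline. Parallel SRB total-protein staining flagged overt cytotoxicity.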
# [13] = read-out: CD40, CD40 (gene 958); test: BSK_IMphg_CD40: BioMAP Diversity Plus: IMphg Assay for CD40 Biomarker Activity (AID 2284288); conditions: primary human endothelial cells with macrophages
# How it was run: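 ELISA read-out of cell-surface CD40 at 24 h in human venular endothelial cell/macrophage co-cultures. Activity fitted in the positive direction against DMSO; parallel SRB staining (560 nm) gauges overt cytotoxicity.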
# [14] = read-out: CD69, CD69 (gene 969); test: BSK_LPS_CD69: BioMAP Diversity Plus: LPS Assay for CD69 Biomarker Activity (AID 2284303); conditions: primary human HUVEC with PBMC
# How it was run: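 CD69 surface levels were read by ELISA after 24 h chemical treatment of an LPS-stimulated HUVEC plus PBMC co-culture; positive-direction fit against DMSO vehicle.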
# Chain of E-selectin (Homo sapiens) (P16581 whole entry, looked up): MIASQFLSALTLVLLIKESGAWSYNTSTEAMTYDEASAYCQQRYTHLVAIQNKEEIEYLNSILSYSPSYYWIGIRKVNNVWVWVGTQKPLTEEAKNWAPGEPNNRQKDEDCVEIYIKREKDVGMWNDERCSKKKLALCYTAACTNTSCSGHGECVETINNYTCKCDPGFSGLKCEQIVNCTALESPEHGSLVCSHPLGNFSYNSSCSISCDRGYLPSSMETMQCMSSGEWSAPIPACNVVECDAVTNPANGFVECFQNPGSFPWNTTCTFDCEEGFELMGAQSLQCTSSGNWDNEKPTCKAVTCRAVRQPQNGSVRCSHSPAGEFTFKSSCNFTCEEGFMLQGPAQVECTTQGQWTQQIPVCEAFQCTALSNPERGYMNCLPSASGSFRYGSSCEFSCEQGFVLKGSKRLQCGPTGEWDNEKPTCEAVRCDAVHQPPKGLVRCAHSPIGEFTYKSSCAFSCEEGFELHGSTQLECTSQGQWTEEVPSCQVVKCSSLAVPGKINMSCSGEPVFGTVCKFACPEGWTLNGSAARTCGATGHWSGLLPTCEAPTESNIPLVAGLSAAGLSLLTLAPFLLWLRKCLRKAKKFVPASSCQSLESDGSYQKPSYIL
smiles,measurement,setting,value
O=C(O)C(F)(F)C(F)(F)C(F)(F)C(F)(F)C(F)(F)C(F)(F)C(F)(F)C(F)(F)C(F)(F)C(F)(F)C(F)(F)C(F)(F)F,outcome,[1],inactive
same,outcome,[2],inactive
same,AC50,[3],15.2 µM (active) and 19.4 µM (active)
same,AC50,[4],8.71 µM (active)
same,outcome,[4],inactive
same,outcome,[5],inactive
same,outcome,[6],inactive
same,outcome,[7],inactive
same,outcome,[8],inactive
same,outcome,[9],inactive
same,outcome,[10],inactive
same,outcome,[11],inactive
same,outcome,[12],inactive
FC(F)(I)C(F)(F)C(F)(F)C(F)(F)I,AC50,[1],45.7 µM (active) and 49.4 µM (active)
same,outcome,[1],inactive
same,AC50,[2],52.1 µM (active) and 46.6 µM (active) and 47 µM (active)
same,AC50,[3],54 µM (active)
same,outcome,[3],inactive
same,AC50,[4],49.8 µM (active) and 46 µM (active) and 53.4 µM (active)
same,outcome,[13],inactive
same,AC50,[5],46 µM (active)
same,outcome,[5],inactive
same,outcome,[6],inactive
same,outcome,[7],inactive
same,outcome,[8],inactive
same,AC50,[9],30 µM (active) and 19.6 µM (active)
same,outcome,[9],inactive
same,AC50,[10],30 µM (active)
same,outcome,[10],inactive
same,AC50,[11],47.8 µM (active) and 45.9 µM (active)
same,outcome,[11],inactive
same,AC50,[12],45.8 µM (active)
same,outcome,[12],inactive
FC(F)(Br)C(F)(F)C(F)(F)C(F)(F)C(F)(F)C(F)(F)Br,outcome,[1],inactive
same,outcome,[2],inactive
same,outcome,[3],inactive
same,outcome,[4],inactive
same,outcome,[13],inactive
same,outcome,[5],inactive
same,outcome,[6],inactive
same,outcome,[7],inactive
same,outcome,[8],inactive
same,outcome,[9],inactive
same,outcome,[10],inactive
same,outcome,[11],inactive
same,outcome,[12],inactive
N=C(N)C(F)(F)C(F)(F)C(F)(F)C(F)(F)C(F)(F)C(F)(F)C(F)(F)F,outcome,[1],inactive
same,AC50,[2],43.8 µM (active)
same,outcome,[2],inactive
same,AC50,[3],41.4 µM (active)
same,outcome,[3],inactive
same,AC50,[4],30 µM (active)
same,outcome,[4],inactive
same,AC50,[5],30 µM (active)
same,outcome,[5],inactive
same,outcome,[6],inactive
same,outcome,[7],inactive
same,outcome,[8],inactive
same,outcome,[9],inactive
same,outcome,[10],inactive
same,outcome,[11],inactive
same,AC50,[12],48.7 µM (active)
same,outcome,[12],inactive
O=S(=O)(O)C(F)(F)C(F)(F)C(F)(F)C(F)(F)C(F)(F)C(F)(F)C(F)(F)F,outcome,[1],inactive
same,outcome,[2],inactive
same,outcome,[3],inactive
same,outcome,[4],inactive
same,outcome,[5],inactive
same,outcome,[6],inactive
same,outcome,[7],inactive
same,outcome,[8],inactive
same,outcome,[9],inactive
same,AC50,[10],13.3 µM (active)
same,outcome,[10],inactive
same,outcome,[11],inactive
same,outcome,[12],inactive
O=C(O)C(F)(F)C(F)(F)OC(F)(F)F,outcome,[1],inactive
same,outcome,[2],inactive
same,outcome,[3],inactive
same,outcome,[4],inactive
same,outcome,[13],inactive
same,outcome,[5],inactive
same,outcome,[6],inactive
same,outcome,[7],inactive
same,outcome,[8],inactive
same,outcome,[9],inactive
same,outcome,[10],inactive
same,outcome,[11],inactive
same,outcome,[12],inactive
O=C(CC(=O)C(F)(F)C(F)(F)F)C(F)(F)F,outcome,[1],inactive
same,outcome,[2],inactive
same,outcome,[3],inactive
same,outcome,[4],inactive
same,outcome,[13],inactive
same,outcome,[5],inactive
same,outcome,[6],inactive
same,outcome,[7],inactive
same,outcome,[8],inactive
same,outcome,[9],inactive
same,outcome,[10],inactive
same,outcome,[11],inactive
same,outcome,[12],inactive
OCCCC(F)(F)C(F)(F)C(F)(F)C(F)(F)C(F)(F)C(F)(F)C(F)(F)F,AC50,[1],45.3 µM (active) and 48.2 µM (active)
same,AC50,[2],16.1 µM (active) and 17.6 µM (active)
same,AC50,[3],54.6 µM (active)
same,outcome,[3],inactive
same,AC50,[4],18.3 µM (active) and 20.1 µM (active)
same,AC50,[13],42.5 µM (active) and 53 µM (active)
same,AC50,[5],14.4 µM (active) and 16.8 µM (active)
same,outcome,[6],inactive
same,AC50,[7],45.4 µM (active)
same,outcome,[7],inactive
same,AC50,[8],51.8 µM (active) and 47.2 µM (active)
same,AC50,[9],45.8 µM (active)
same,outcome,[9],inactive
same,AC50,[10],54.9 µM (active)
same,outcome,[10],inactive
same,AC50,[11],46.3 µM (active)
same,outcome,[11],inactive
same,AC50,[12],49.4 µM (active) and 45.6 µM (active)
FC(F)(F)C(F)(F)C(F)(F)C(F)(F)C(F)(F)C(F)(F)C(F)(F)I,outcome,[1],inactive
same,outcome,[2],inactive
same,outcome,[3],inactive
same,outcome,[4],inactive
same,outcome,[13],inactive
same,outcome,[5],inactive
same,outcome,[6],inactive
same,outcome,[7],inactive
same,outcome,[8],inactive
same,outcome,[9],inactive
same,outcome,[10],inactive
same,outcome,[11],inactive
same,outcome,[12],inactive
OCC(F)(F)C(F)(F)C(F)(F)C(F)(F)C(F)(F)C(F)F,outcome,[1],inactive
same,outcome,[2],inactive
same,outcome,[3],inactive
same,outcome,[4],inactive
same,outcome,[5],inactive
same,AC50,[6],23.4 µM (active)
same,outcome,[6],inactive
same,outcome,[7],inactive
same,outcome,[8],inactive
same,outcome,[9],inactive
same,outcome,[10],inactive
same,AC50,[11],0.596 µM (active)
same,outcome,[11],inactive
same,outcome,[12],inactive
CC(C)(C)C(=O)CC(=O)C(F)(F)C(F)(F)C(F)(F)F,outcome,[1],inactive
same,outcome,[2],inactive
same,outcome,[3],inactive
same,outcome,[4],inactive
same,outcome,[13],inactive
same,outcome,[5],inactive
same,outcome,[6],inactive
same,outcome,[7],inactive
same,outcome,[8],inactive
same,outcome,[9],inactive
same,outcome,[10],inactive
same,outcome,[11],inactive
same,outcome,[12],inactive
O=P(O)(O)OCCC(F)(F)C(F)(F)C(F)(F)C(F)(F)C(F)(F)C(F)(F)F,outcome,[1],inactive
same,outcome,[2],inactive
same,outcome,[3],inactive
same,outcome,[4],inactive
same,outcome,[5],inactive
same,outcome,[6],inactive
same,AC50,[7],5.46 µM (active)
same,outcome,[7],inactive
same,outcome,[8],inactive
same,outcome,[9],inactive
same,outcome,[10],inactive
same,outcome,[11],inactive
same,outcome,[12],inactive
same,outcome,[14],inactive
